Screening results as filed in PubChem.
D2 ag-1: agonists of human D2 dopamine receptor (beta-arrestin). P14416. DiscoveRx PathHunter D2 beta-arrestin, luminescence, 90 min; 100% = 57 uM dopamine signal. activation, % (no concentration beside the values). actives 0.084% (n = 360,000); in the data active = activation above about 40%
Target sequence (P14416 whole entry, looked up): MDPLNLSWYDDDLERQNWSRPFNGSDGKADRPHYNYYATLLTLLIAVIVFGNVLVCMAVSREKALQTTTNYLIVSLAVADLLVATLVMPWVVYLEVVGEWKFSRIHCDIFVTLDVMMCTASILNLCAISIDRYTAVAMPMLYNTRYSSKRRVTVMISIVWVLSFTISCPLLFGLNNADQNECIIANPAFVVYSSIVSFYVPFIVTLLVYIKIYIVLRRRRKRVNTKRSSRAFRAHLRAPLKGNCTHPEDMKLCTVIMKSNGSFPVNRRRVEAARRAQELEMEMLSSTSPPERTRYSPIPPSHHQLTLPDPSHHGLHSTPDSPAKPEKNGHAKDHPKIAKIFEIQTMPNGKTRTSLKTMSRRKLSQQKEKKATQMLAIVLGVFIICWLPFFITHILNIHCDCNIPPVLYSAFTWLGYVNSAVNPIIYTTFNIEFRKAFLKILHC
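Agonist mode: compounds alone added to overnight-plated D2 PathHunter cells for 90 min at 37 C, with 57 uM final dopamine (EC100) defining full response. Beta-arrestin recruitment detected by chemiluminescent reagent, read after 1 h at ambient temperature.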
D2 ag-2: activates the human D2 dopamine receptor. activation, % at 2 µM. P14416. HEK293 T-REx D2 cells, calcium flux agonist mode. AID 485358. actives 0.53% (n = 340,000);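 active = activation over 3 SD above normal in the single-dose calcium agonist read, cut at about 30% in these data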; note: 0% is about no effect
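Tetracycline-induced HEK293 T-REx cells with force-coupled D2 receptor, plated overnight at 30 C, loaded with no-wash calcium dye. After a 10 s baseline, compound was pin-added and calcium flux read kinetically for 180 s; calcium rises flagged agonists.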
D2 PAM-1: D2 dopamine receptor (human) potentiation; HEK293 T-REx D2, calcium flux, EC20 dopamine potentiation; potentiation, % at 10 µM; actives 0.34% (n = 340,000);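 active = potentiation over 3 SD above the plate norm, cut at about 30% in these data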; note: 0% is about no effect
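Tetracycline-induced HEK293 T-REx cells force-coupled to calcium signalling expressed D2; compounds were pin-added after a 10 s baseline, read kinetically 180 s, then an EC20 dopamine challenge followed with a further 180 s calcium read.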
D2 PAM-2: human D2 receptor positive allosteric modulation. actives 0.23% (n = 360,000). P14416. potentiation, % (concentration not given with the values). DiscoveRx D2 beta-arrestin cells, luminescence, 90 min; 100% = 57 uM dopamine signal; in the data active = potentiation above about 50%
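PathHunter D2 cells, attached overnight at 37 deg C, received compound in DMSO plus dopamine at EC20 (50 nM final) for 90 min at 37 deg C. Beta-arrestin recruitment was read as luminescence after 1 h with detection reagent at ambient temperature.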
D2 antagonist: D2 dopamine receptor (human) antagonism; P14416; HEK293 TREx D2 cells, calcium flux, dopamine EC80; inhibition, % at 10 µM; actives 2% (n = 340,000); AID 485344; in the data active = inhibition above about 30%; inactive = below that, where a call was filed; note: 0% is about no effect
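Cells plated overnight at 30 C with tetracycline; no-wash calcium dye, 30–90 min RT; 10 s baseline; compound pinned; 180 s read; EC80 dopamine added; another 180 s read.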
An asterisk follows results filed as active; . = no result shown. This is a sample that favours compounds with a hit; in the whole collection about 2.4% have one here.

SMILES | D2 ag-1 | D2 ag-2 | D2 PAM-1 | D2 PAM-2 | D2 antagonist
CC(C)C1Oc2ccccc2N(CC(=O)N2CCOCC2)C1=O (stereo unspecified) | -2.2 | 0.1 | -0.7 | 2.8 | 37.9*
Cc1nc2ccc(C(=O)N3CCCC(CO)(Cc4ccc(F)cc4F)C3)cc2nc1C (stereo unspecified) | 2.4 | 0.5 | -24.8 | -8.3 | 30.1*
CCOCC(=O)Nc1nc2ccc(OC)cc2s1 | -2.0 | 1.3 | . | -21.9 | 2.0
N#C/C(C(N)=O)=c1/ccc2c(c1)N1C3=C(CCCC3)CC3CCCCC31N=2 (stereo unspecified) | 2.9 | -0.7 | 12.3 | -0.3 | 22.4
CCOC(=O)c1c(C)[nH]c(C)c1S(=O)(=O)NCC1CCN(Cc2ccc(C)cc2)CC1 | -2.0 | -0.4 | -23.9 | -32.0 | 86.5*
COC(=O)CSc1nnc(-c2ccc(S(=O)(=O)NCc3cccs3)cc2)o1 | -1.2 | -0.4 | -9.9 | -7.7 | -0.1
COc1cc(C(=O)NNC(=O)C2CSC3(C)CCC(=O)N23)cc(OC)c1OC (stereo unspecified) | -1.1 | -1.0 | 8.7 | -0.9 | 40.6*
NS(=O)(=O)c1ccc(NC(=O)Cc2cccs2)cc1 | 5.3 | 1.5 | -3.1 | -2.2 | 38.6*
COc1ccc(-c2nc(CS(=O)(=O)CC(=O)NCc3cccc(F)c3)c(C)o2)cc1 | -4.9 | -0.3 | -6.4 | -3.6 | 54.3*
COc1cccc(-n2c(SCC(=O)NCc3ccco3)nnc2-c2c[nH]c3ccccc23)c1 | 1.6 | -2.1 | -11.1 | 3.7 | 48.4*
CCN(CC)c1ccc(/C=C/C(=O)c2ccc(Br)cc2)cc1 | -1.6 | 93.7* | -21.3 | 14.8 | 71.0*
O=C(Nc1ccc2oc(-c3cccnc3)nc2c1)c1ccc(-c2cccc(OC(F)(F)F)c2)o1 | . | 0.7 | . | . | .
Cc1cc(C)c(C#N)c(SCS(=O)Cc2ccccc2)n1 (stereo unspecified) | 1.8 | -1.2 | -2.6 | -6.8 | -13.1
CCOCCc1nnc(NC(=O)C(=O)c2cc(C)n(-c3ccc(C)c(C)c3)c2C)s1 | . | -0.1 | 4.5 | . | .
CCOC(=O)C1CCN(C(c2ccccc2)c2c(O)cc(C)n(Cc3ccco3)c2=O)CC1 (stereo unspecified) | . | . | 12.5 | . | .
CCCNC(=O)Cn1nc(-c2ccc(C)c(C)c2)c2cnc3ccc(F)cc3c21 | . | -0.9 | 6.4 | . | .
O=C(Nc1ccc2oc(-c3cccc(F)c3)nc2c1)c1ccc2ccccc2c1 | . | -0.7 | -11.6 | . | .
COc1ccccc1/C=C/CN1CCC(Oc2ccc(C(=O)N3CCCCC3)cc2)CC1 | 0.8 | 0.4 | -34.7 | -33.6 | 68.6*
Cn1c(N)c(C(=O)CSc2nnnn2-c2ccccc2)c(=O)n(C)c1=O | 2.2 | 7.1 | -12.5 | 1.3 | 38.6*
COC(=O)c1sc(=S)n(-c2ccccc2OC)c1N | -0.8 | -0.4 | 31.3* | -1.9 | 0.3
COc1cccc(N2CCN(C(=O)CCc3c(C)nc4c(c3C)c(=O)n(C)c(=O)n4C)CC2)c1 | . | -1.3 | 7.1 | . | .
Cc1ccc(NC(=O)CS(=O)CC(=O)N(CC(=O)NC2CCCC2)c2cccc(C)c2C)cc1 (stereo unspecified) | 0.2 | 0.3 | -22.4 | -27.1 | 55.4*
COc1ccc(O)c(/C=N/NC(=O)CCC(=O)Nc2cccc(C)c2)c1 | -2.7 | 0.1 | -5.5 | -7.3 | -5.0
Cc1ccc(-c2nn(-c3cccc(F)c3)cc2CN2CCN(c3ccccn3)CC2)o1 | -4.2 | 7.4 | -26.0 | -18.4 | 80.2*
COc1ccccc1-n1ncc2c(=O)[nH]c(SCC(=O)Nc3ccc(Cl)cc3)nc21 | . | 0.3 | 0.3 | . | .
SMILES | D2 ag-1 | D2 ag-2 | D2 PAM-1 | D2 PAM-2 | D2 antagonist
O=C(Nc1ccc(S(=O)(=O)N2CCc3ccccc3C2)cc1)C1CCCO1 (stereo unspecified) | -1.7 | 0.4 | -15.3 | -10.6 | 11.4
COc1cccc(CC(=O)OC(C)C(=O)NCc2ccc3c(c2)OCO3)c1 (stereo unspecified) | -3.8 | 0.0 | -6.5 | 3.4 | 55.1*
CC1CC(C)CN(CCCNC(=O)c2ccc3c(c2)NC(=O)C(N2CCCCC2)S3)C1 (stereo unspecified) | -4.2 | 0.9 | -29.0 | -31.3 | 87.7*
CC12CCC(C(=O)N(CSC(=S)N/N=C\c3ccccc3)C1=O)C2(C)C (stereo unspecified) | -0.8 | -1.6 | 8.5 | -7.2 | 32.4*
Cc1ccc(C(=O)O/N=C/c2c(Cl)n(C)c3ccccc23)cc1 | 1.7 | -0.5 | -1.2 | -11.8 | 5.2
CCOC(=O)c1ccc(N2C(=O)c3n[nH]c(-c4ccco4)c3C2c2ccc(OCC)cc2)cc1 (stereo unspecified) | . | 0.9 | 10.4 | . | .
